# Assay outcomes (PubChem)
# NPSR antag = qHTS Assay for Antagonists of the Neuropeptide S Receptor: cAMP Signal Transduction; Q6W5P4; CHO-NPSR cells, cAMP TR-FRET, antagonist mode; Potency, µM (highest dose often 38.3 µM), for the others: at the highest dose activity change, negative = inhibition, actives largely listed as inhibitors; 1% of 220,000 active; AID 1461, 2008; further: on the % scale 0 is the no-effect control and ±100 the full control effect; nearly all actives have a fitted effect of over 50% in size
# MBNL1-CUG inh = qHTS Assay for Inhibitors of MBNL1-poly(CUG) RNA binding. TR-FRET MBNL1-His/biotin-(CUG)12 binding, 665/545 ratio. 0.036% of 280,000 active. AID 2675, 2010. Potency, µM (titrated, usually from 57.5 µM), for inactives: at the top dose activity change, negative = inhibition, most hits filed as inhibitors. Muscleblind-like protein 1 (Homo sapiens), Q9NR56; active means well fitted inhibition curve with a large enough effect in the signal ratio, with a control signal flat, not every such curve was filed as active; inconclusive means small, poorly fitted or top-dose-only effect, or effect the other way, or a change in a side signal; inactive means no such curve, though single readings can be large or run the other way; the % refers to the signal ratio; further: on the % scale 0 is the no-effect control and ±100 the full control effect
#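 Compounds (final 92 nM to 58 uM) are added to His-tagged MBNL1 and biotin-(CUG)12, then terbium anti-His antibody and streptavidin-XL665 (5 nM final). After 60 min at room temperature, the 665/545 nm ratio is read.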
# RGS12 GoLoco inh = qHTS Assay for Inhibitors of RGS12 GoLoco Motif Activity (Red Fluorophore); Guanine nucleotide-binding protein G(i) subunit alpha-1 (Homo sapiens), P63096; Gai1:RGS12 GoLoco peptide FP, rhodamine, 10 min; Potency, µM (series often up to 61.6 µM), without a hit: top-dose activity, negative = inhibition, usual class: inhibitors; 0.44% of 230,000 active; active means well fitted inhibition curve with a large enough effect, not every such curve was filed as active; inactive means no such curve, though single readings can be large or run the other way; further: on the % scale 0 is the no-effect control and ±100 the full control effect; nearly all actives have a fitted effect of over 30% in size
# IMPase Li inh = qHTS Assay for Identifying the Cell-Membrane Permeable IMPase Inhibitors: Potentiation with Lithium; CHO-M1 cells, IP1 TR-FRET (IP-One), carbachol + lithium; 0.35% of 210,000 active; Potency, µM (series often up to 59.4 µM), for the others: top-dose activity, negative = IMPase inhibition, actives largely listed as inhibitors;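 further: IP1 builds up when IMPase is blocked and the TR-FRET signal falls; plate controls were basal vehicle for no effect and high inhibitor control for full effect; nearly all actives have a fitted effect of over 50% in size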
#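 CHO cells stably expressing M1 receptor (2000/well, cultured 16–30 h) treated 30 min at 37C with compound plus low lithium. Cytosolic IP1 by TR-FRET (665/620 ratio and 620 channel) after 10 min lysis; AC50 by Hill fit.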
# Tb PFK inh-1 = qHTS Assay to Find Inhibitors of T. brucei phosphofructokinase; T. brucei PFK, ADP-Glo luminescence; Potency, µM (doses to about 57.5 µM), for inactives: at the highest dose activity, negative = inhibition, usual class: inhibitors; 0.17% of 330,000 active; AID 485367, 2010;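 further: 0% = uninhibited 1x PFK enzyme wells and -100% = no-enzyme wells; nearly all actives have a fitted effect of over 60% in size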
# Target sequence (O15648 whole entry, looked up): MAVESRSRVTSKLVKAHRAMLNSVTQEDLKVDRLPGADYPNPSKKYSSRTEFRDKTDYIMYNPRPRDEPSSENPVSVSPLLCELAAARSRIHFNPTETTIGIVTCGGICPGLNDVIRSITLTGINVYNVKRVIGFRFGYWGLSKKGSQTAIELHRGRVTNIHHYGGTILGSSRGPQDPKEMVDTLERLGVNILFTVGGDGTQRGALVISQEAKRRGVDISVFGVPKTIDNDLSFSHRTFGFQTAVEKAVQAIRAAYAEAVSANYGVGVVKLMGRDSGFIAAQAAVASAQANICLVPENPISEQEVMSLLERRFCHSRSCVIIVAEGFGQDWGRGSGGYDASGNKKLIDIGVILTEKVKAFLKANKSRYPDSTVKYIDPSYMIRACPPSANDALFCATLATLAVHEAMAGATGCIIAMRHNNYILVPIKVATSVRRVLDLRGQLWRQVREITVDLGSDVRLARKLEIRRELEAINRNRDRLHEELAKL
#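 In TEA buffer at pH 8.0 with 5 mM MgCl2, enzyme (1.25 nM) converted F6P (0.5 mM) and ATP (0.1 mM) for 45 min at room temperature. ADP product was read by luciferase luminescence.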
# TbPFK ATP = Tb PFK orthogonal confirmatory assay using ATP depletion (Kinase-Glo Plus) as an alternative measure of Tb PFK activity: Hit Validation. shares compounds with Tb PFK inh-1. Tb PFK enzyme, ATP depletion, Kinase-Glo Plus luminescence. Potency, µM (highest dose often 57.5 µM), without a hit: top-dose inhibition. 47% of 1,100 active; calls by dose curve; further: nearly all actives have a fitted effect of over 60% in size
# Tb PFK inh-2 = Inhibitors of T. brucei phosphofructokinase: Hit Validation | Potency, µM (highest dose often 57.5 µM), for the others: top-dose activity change, negative = inhibition, most hits filed as inhibitors | AID 504637, 2011 | shares compounds with Tb PFK inh-1 | 41% of 1,100 active | purified T. brucei PFK, ADP-Glo luminescence, 45 min;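 further: plate controls were full PFK enzyme control for no effect and no enzyme control for full effect; nearly all actives have a fitted effect of over 60% in size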
# Numbers without * were called inactive; ? = inconclusive; / = no result given; [ ] = dose if it differs, or a comment. The full list was thinned out, with hits kept by preference. Unless noted, the call rests on the fitted dose curve; in most records, active means well fitted curve in the direction sought with a large enough effect; inconclusive means small, poorly fitted or top-dose-only effect, or another doubt; inactive means no such curve, though single readings can be large; an effect the other way counts as inactive or inconclusive. Potency means the concentration at half of the fitted maximal effect.
SMILES,NPSR antag,MBNL1-CUG inh,RGS12 GoLoco inh,IMPase Li inh,Tb PFK inh-1,TbPFK ATP,Tb PFK inh-2
CN(C(=O)Cc1ccc(Cl)c(Cl)c1)[C@H](CN1CCCC1)c1ccccc1,/,/,0.7%,-3.2%,/,/,/
C[C@H]1CC[C@]2(OC1)O[C@@H]1C[C@@H]3[C@@H]4CC[C@H]5C[C@@H](O)CC[C@]5(C)[C@@H]4CC(=O)[C@@]3(C)[C@H]1[C@@H]2C,/,/,5.1%[21.6 µM],-1.2%,/,/,/
CN1CCN(C(=S)c2ccc(Br)cc2)CC1,-6.9%[46.1 µM],-18.7%,/,/,?,12µM*,13.5µM*
CC(Cl)CCl (centres undefined),/,/,2.8%,-4.5%,/,/,/
Nn1c(Cc2cccc3ccccc23)n[nH]c1=S,-4.6%,/,-4.7%,2.1%,?,1.51µM*,2.13µM*
CN1CCN(C(=O)c2sc(=S)n(-c3ccccc3)c2N)CC1,-1.6%[46.1 µM],?,-1.6%,-7.9%[38.3 µM],10.7µM*,3.79µM*,5.36µM*
CC(=O)NC1=NN(C(C)=O)C(C)(c2ccccc2)S1 (centres undefined),-3.9%[46.1 µM],?,-8.1%,-2.8%,?,1.2%,-0.9%
O=C(OCc1ccc(Cl)c(Cl)c1)c1ccccn1,?,-1.1%,2.6%,30.7%[38.3 µM],?,/,/
O=C1NC(=O)N(CCc2ccc(F)cc2)C(=O)/C1=C/c1ccco1,-19.7%,5.7%,122.2%,3.7%,-7.2%,/,/
O=C(Cc1ccc(Cl)c(Cl)c1)Nc1cccc2ncccc12,-2.4%,5.3%,20.5%,7.0%,10.7µM*,10.7µM*,10.7µM*
CC(=O)C1=C(O)[C@@H]2[C@@H]3c4c[nH]c5cccc(c45)C[C@@H]3C(C)(C)N2C1=O,/,/,8.2%,26.7%,/,/,/
CCCCCCCCCCCCCCCCn1cc[n+](CC(C)=O)c1,-51.9%,3.7%,2.1%,-5.1%,?,-6.7%,-7.0%
CC1(C)C(=O)Nc2ccccc2N1C(=O)COC(=O)Cc1ccc(Cl)c(Cl)c1,/,/,/,/,23.9µM*,?,?
Cc1cc(NC(=O)CCl)on1,8.4%,1.4%,3.6%,-5.6%,2.3%,/,/
Clc1ccc(CO[C@@H](Cn2ccnc2)c2ccc(Cl)cc2Cl)cc1,/,/,5.5%[21.6 µM],-0.7%,/,/,/
O=C(C[n+]1ccn(CCCNP2(=O)C=C(c3ccccc3)OC(c3ccccc3)=C2)c1)c1ccccc1,-3.5%,-7.2%,7.0%,2.2%,12.4%,/,/
CC1CCN(S(=O)(=O)c2ccc3c(c2)CCC(=O)N3CC(=O)Nc2cccc(C#N)c2)CC1,/,/,/,/,9.53µM*,6.01µM*,12µM*
CN(C)C1C(=O)C(C(N)=O)C(=O)C2(O)C(=O)C3C(=O)c4c(O)cccc4C(C)(O)C3C(O)C12 (centres undefined),/,/,-24.4%,?,/,/,/
Cc1ccc(S(=O)(=O)N2CCOCC2)cc1C(=O)OCC(=O)Nc1ccc2[nH]c(=O)[nH]c2c1,/,/,/,/,?,?,?
CN1CCC[C@@H]1c1cccnc1.O=C(O)c1ccccc1O.O=C([OH2+])c1ccccc1O.O=C([OH2+])c1ccccc1O.[Mn],/,/,6.1%[14.2 µM],-1.2%,/,/,/
CCN(C(=O)CN1CCN(c2ccc(O)cc2)CC1)c1c(N)n(Cc2ccccc2)c(=O)[nH]c1=O,-13.0%[46.1 µM],2.5%,-12.9%,6.6%[38.3 µM],?,?,?
O=C(NCc1cccnc1)C(=O)NCC1OCCN1S(=O)(=O)c1ccc(F)cc1 (centres undefined),10.5%,-39.0%,-3.6%,0.4%,?,?,-29.8%
CN(C)c1ccc(/C=C/C=C/c2sc3ccccc3[n+]2C)cc1,?,/,167.2%,/,1.6%,/,/
COc1ccc(C(=S)NCS(=O)(=O)c2ccc(C)cc2)cc1,-9.1%,?,-15.9%,1.5%,21.3µM*,23.9µM*,26.9µM*
Cl.Cl.Cl.Cl.Cl.Cl.N.N.N.N.NNNNN.NNNNN.O.O.[Ru].[Ru].[Ru],/,/,-4.1%,9.6%,/,/,/
SMILES,NPSR antag,MBNL1-CUG inh,RGS12 GoLoco inh,IMPase Li inh,Tb PFK inh-1,TbPFK ATP,Tb PFK inh-2
CC(C)c1ccc(C(O)(C(=O)O)c2ccc(C(C)C)cc2)cc1,/,/,-2.5%[14.2 µM],-5.4%,/,/,/
N#Cc1c(N)nc2c(c1N)CC(COc1ccccc1)O2 (centres undefined),1.4%[46.1 µM],13.4%,-0.9%,-11.9%[38.3 µM],?,13.5%,15.0%
C=C(CC1(CNP(=O)(c2ccccc2)c2ccccc2)CC1)c1ccccc1,/,/,6.6%,6.6%,/,/,/
O=C1CC(=O)N(c2ccc3c(c2)OCO3)C(=O)N1,-4.6%[46.1 µM],-2.3%,-3.2%,16.7%[38.3 µM],18.0%,/,/
CC1=NN(c2ccc(S(=O)(=O)O)cc2C)C(=[OH+])[C@H]1N=Nc1cc(S(=O)(=O)O)ccc1C(=O)O.O.[Cr],/,/,9.9%[14.2 µM],17.9%,/,/,/
c1cc2cc(c1)C[n+]1ccc(c3ccccc31)NCc1ccc(cc1)CNc1cc[n+](c3ccccc13)C2,/,/,-1.4%,35.3%,/,/,/
C=CCNC(=O)N1CCc2[nH]c3ccc(F)cc3c2C1,/,0.5%,/,/,?,?,?
O=C1CC(c2cccnc2)=NN1c1ccc(Cl)cc1Cl,-8.7%,/,29.4%,38.6%,?,-9.0%,-0.7%
Cc1ccc(NS(=O)(=O)c2ccc(OCC(=O)N3CCN(C)CC3)cc2)cc1,/,-0.7%,/,/,-1.6%,/,/
CCCCC[CH2][Hg][S]C1=C2N=CNC2NC(N)=N1 (centres undefined),/,/,-70.7%[14.2 µM],19.4%,/,/,/
Cc1ccc(O)c(C(=O)c2cc(C(=O)NCc3ccccc3)c(=O)n(Cc3ccccc3)c2)c1,-48.3%,-0.4%,6.0%,9.3%,7.9%,/,/
Cc1ccc(NC(=[OH+])c2cc3ccccc3cc2O)c(C)c1.Cc1ccc(NC(=[OH+])c2cc3ccccc3cc2O)c(C)c1.[Ni],/,/,0.8%[14.2 µM],6.8%,/,/,/
CSc1ccc(NC(=O)Nc2ccc(C(=O)NCC(=O)O)cc2)cc1,-14.3%,?,15.2%,/,13.5µM*,8.49µM*,?
CCNc1nc(NCC)n2c(SCC(=O)Nc3ccc(C)c(C)c3)nnc2n1,/,/,/,/,13.5µM*,?,?
N#CC(Cl)(Cl)Cl,/,/,10.2%,5.9%,/,/,/
O=C(NCCCN1CCCC1=O)c1cc(NS(=O)(=O)c2ccc(F)cc2)cc(NS(=O)(=O)c2ccc(F)cc2)c1,-5.2%[46.1 µM],-2.2%,4.6%,26.6%[38.3 µM],8.49µM*,3.79µM*,6.75µM*
Nc1ncnc2c1ncn2[C@@H]1O[C@H](COP(=O)(O)OP(=O)(O)OP(=O)(O)O)[C@@H](O)[C@H]1O,/,/,2.6%,-2.0%,?,-29.2%,?
